HSF-1 act – increases HSF-1 driven luciferase reporter signal. NIH3T3-HGL HSF-1 luciferase reporter, MG132, 8 h; 100% = twice DMSO control signal. activation, % at 9 µM. actives 1.7% (n = 300,000);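 active means mean replicate activation of at least 50% with a set share of replicates each reaching 50%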;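 further: 0% = median of the neutral control wells and 100% = twice that signal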
MITF act – MITF TRPM1 promoter activation in melanoma cells | actives 0.75% (n = 300,000) | activation, % at 12.5 µM | SK-MEL-5 TRPM1-promoter luciferase, 24 h; % of positive control, neutral wells = 0;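 active means mean activation of at least 80% with every replicate also reaching 80%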;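 further: 0% = neutral control wells and 100% = parthenolide positive control wells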
esBAF inh – SWI/SNF esBAF complex inhibition | actives 2% (n = 350,000) | reporter increase, % at 12.5 µM | mouse ES cells, Bmi1-luciferase knock-in reporter, 24 h; 100% = twice the neutral-well signal | AID 602393; in the data active means activation above about 40%;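 further: 0% = median of the plate's neutral control wells and 100% = double that signal; a rise in the Bmi1 reporter signal indicates esBAF inhibition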
Wnt act – activators of Wnt/beta-catenin signaling | Wnt/beta-catenin reporter cell assay, activator, plate reader | activation, % at 9.35 µM | actives 1.2% (n = 300,000) | AID 743398; in the data active means activation above about 30%, passing the limit was not always enough;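 further: 0% = neutral control wells and 100% = positive control wells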
HSF1 inh – HSF1 inhibition; NIH3T3-HGL HSE-luciferase, MG132-induced, luminescence 8 h; active compounds read low; activity change, negative = inhibition, % at 7.5 µM (by protocol); actives 0.77% (n = 300,000); AID 2098;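 active means more than half of replicate wells show activity change below -50%, luminescence cut by over half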;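 further: luciferase reports HSF-1 transcriptional activity via heat shock element; 0% = median of DMSO wells and -100% = zero luminescence signal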
SMARCA2 act – SMARCA2 function activation, primary screen; MG213 cells, MMTV-luciferase reporter, dexamethasone, overnight; activation, % at 9.1 µM; actives 1% (n = 370,000); AID 652017; in the data active means activation above about 7.8%;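 further: 0% = vehicle wells and 100% = reference activator wells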
SMARCA2 conf – confirmation of SMARCA2 (BRM) function activators; shares compounds with SMARCA2 act; MG213 cells, MMTV-luciferase with dexamethasone, luminescence, overnight; MG213 cells expressing E1A, Rb sequestered; DMSO wells 0%, reference activator 100%; activation, % at 9.1 µM; actives 30% (n = 3,500); AID 652260;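 active means activation above its plate's cutoff, the mean activation of tested wells plus 3 SD, cut at about 7.9% in these data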
VP16 Luc act – GAL4-VP16 reporter activation counter-screen; shares compounds with SMARCA2 act; activation, % at 9.1 µM; HEK293 GAL4-VP16 pG5luc reporter, luciferase luminescence; scaled: DMSO wells 0%, SAHA wells 100%; actives 41% (n = 3,500);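 active means activation above the solvent-only control well mean plus 3 SD, averaged across control plates, cut at about 5.2% in these data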
Active calls of the source: *; ? = inconclusive; nt = not tested or not shown. An excerpt weighted towards active compounds, which were near 4.3% of everything screened.

SMILES	HSF-1 act	MITF act	esBAF inh	Wnt act	HSF1 inh	SMARCA2 act	SMARCA2 conf	VP16 Luc act
Cc1ccc(NC(=O)c2ccc(OC(=O)c3cc4ccccc4o3)cc2)cc1	?	60	60*	43*	18	9.1*	7	14*
Cc1ccc(-c2noc(-c3ccoc3C)n2)cc1	36	46	34	19	18	10*	8.2*	10*
CCOC(=O)/C=C(\C)N1N=C(c2ccccc2)CC1c1ccccc1 (stereo unspecified)	65*	44	nt	20	35	8.3*	3	9.2*
COC(=O)C1=C(C)N(Cc2ccc3c(c2)OCO3)C(=O)C1	-4	13	nt	0	1	2	nt	nt
CCC(=O)C1CCCN(C(=O)CCc2nnc(C3(c4ccc(Cl)cc4)CCC3)o2)C1 (stereo unspecified)	40	44	50*	18	31	8.8*	4	5.2*
CCOC(=O)C1(N(CC)CC)Sc2cc(C)ccc2NC1=O (stereo unspecified)	3	nt	-28	-17	-3	-4	nt	nt
O=C(C[C@@H]1C=C[C@@H](NC(=O)c2cccnc2)[C@@H](CO)O1)NCc1ccc(Cl)c(Cl)c1	nt	nt	0	nt	nt	nt	nt	nt
COc1ccc(NC(=O)c2ccc3[nH]c(C)c(C)c3c2)cc1	19	88*	58*	16	4	18*	9.5*	4
COc1ccc(C)cc1-n1cnnn1	-4	-1	nt	8	-7	8.1*	0	2
CC(C)NC(=O)Nc1ccc2c(c1)C(=O)N([C@H](C)CO)C[C@H](C)[C@H](CN(C)CC1CCCCC1)O2	nt	nt	3	nt	nt	nt	nt	nt
CCC(=O)N(C)C[C@H]1Oc2cc(-c3ccc(C#N)cc3)ccc2S(=O)(=O)N([C@@H](C)CO)C[C@H]1C	nt	nt	-5	nt	nt	nt	nt	nt
O=C(Cn1c(=O)c2sccc2n(Cc2ccc([N+](=O)[O-])cc2)c1=O)NCCc1ccccc1	12	-10	nt	-5	13	10*	-6	0
COCCNC(=O)C[C@@H]1CC[C@@H]2[C@H](COc3ccc(NC(=O)c4cnccn4)cc3C(=O)N2C)O1	nt	nt	4	nt	nt	nt	nt	nt
CN1C(=O)c2cc(NC(=O)c3cccs3)ccc2OC[C@@H]2O[C@H](CC(=O)N3CCCCC3)CC[C@H]21	nt	nt	-1	nt	nt	nt	nt	nt
Cc1ccc(OCc2nc3ccccc3[nH]2)cc1	-2	25	19	18	11	14*	10*	8.2*
COc1ccc2[nH]c3c(=S)nc[nH]c3c2c1	23	9	nt	-5	0	9.7*	6	3
CCn1c(C)csc1=NC(=O)c1ccccc1O	39	27	?	16	21	12*	4	8.0*
COc1ccc2nc(C)cc(Nc3ccc(N4CCN(C)CC4)cc3)c2c1	40	-96	-4	-2	39	74*	133*	-1
COc1ccccc1CNC(=O)CSc1ccsc1[N+](=O)[O-]	44	37	nt	?	14	1	nt	nt
Cc1ccc(C(=O)Cc2nc3ccccc3[nH]2)cc1	32	31	38	1	25	5	nt	nt
O=C(N/N=C1\CCc2ccccc21)c1ccccc1O	-2	-17	nt	nt	-1	10.0*	5	7.4*
Cc1cccc(S(=O)(=O)N2C[C@H](O)COC[C@@H]3O[C@H](CC(=O)NCc4ccncn4)CC[C@H]32)c1	nt	nt	-2	nt	nt	nt	nt	nt
O=C(O)Cn1cc(/C=C/[N+](=O)[O-])c2ccccc21	-17	4	nt	1	-2	3	nt	nt
COc1ccc2c(c1)c(=O)c(C(=O)c1ccccc1)cn2Cc1ccccc1	-13	-10	-5	3	-1	-2	nt	nt
CCOC(=O)c1nn(-c2ccc3c(c2)OCCO3)cc1O	44	82*	1	27	21	11*	8.3*	12*

Source: PubChem BioAssay (several laboratories)
